# Reference: PubChem BioAssay
# Active and inactive are the calls of the source. Unless noted, the rule behind the calls is not given here.
# How the values were obtained:
# [1] = test system: Wnt5a (protein binding on small-molecule microarray); experiment: Wnt5a binders on small-molecule microarray, primary screen, biophysical, 635/667 nm fluorescence (AID 1142); conditions: 635 nm fluorescence, higher = more signal;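 note: fluorescence read at 667 nm with signal to noise per printed feature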
# [2] = cell viability in Huh7 cells, primary screen, cytotoxicity control for HCV replication inhibitor project, CellTiter-Glo luminescence, basal, 48 h (AID 1143); conditions: Huh7 HCV replicon, higher = more signal, called active from +8 up or from −8 down;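 note: Huh7 hepatoma cells carrying a hepatitis C replication reporter with no stimulus; test concentration not given here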
# [3] = P. aeruginosa biofilm formation inhibitors, primary screen, PAO1 strain, BacTiter-Glo luminescence, LB-PBS (AID 1144); conditions: 12 h, higher = more signal
# [4] = CREB reporter modulators without forskolin, primary screen, cell-based, PC12, CRE-LacZ reporter, unstimulated (AID 1145); conditions: no forskolin, luminescence, 4.5 h, higher = more signal, called active from +8 up or from −8 down
# [5] = CREB reporter modulators under forskolin, primary screen, cell-based, PC12, CRE-LacZ reporter, forskolin-stimulated (AID 1146); conditions: luminescence, 4.5 h, higher = more signal, called active from +8 up or from −8 down;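 note: PC12 cells with 6xCRE LacZ reporter stimulated by forskolin 10 µM; beta-galactosidase reporter signal reflecting CREB driven transcription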
# [6] = target: Streptavidin (Streptomyces avidinii) (UniProt P22629); experiment: streptavidin binders on small-molecule microarray, primary screen, artefact control for SMM compound annotation, biophysical, 635/667 nm fluorescence (AID 1147); conditions: streptavidin binding, higher = more signal;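 note: signal reflects streptavidin binding to arrayed compounds as a control protein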
# [7] = small-molecule binders of probe aInhba, primary screen, biochemical, small-molecule microarray, 635/667 nm fluorescence (AID 1148); conditions: higher = more signal;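 note: score merges 667nm spot fluorescence with signal-to-noise for antibody binding to printed compounds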
# Torsin-1A (Homo sapiens) [8] = target: Torsin-1A (Homo sapiens) (UniProt O14656); experiment: torsin A binders from cell lysate, primary screen, small-molecule microarray, wild-type, 635/667 nm (AID 1149); conditions: COS7 hTOR1A-WT lysate, 635 nm fluorescence, higher = more signal
# Torsin-1A (Homo sapiens) [9] = target: Torsin-1A (Homo sapiens) (UniProt O14656); experiment: small-molecule binders of mutant TOR1A in lysate, primary screen, cell lysate, small-molecule microarray, COS7 lysate, 635/667 nm fluorescence (AID 1150); conditions: COS7 hTOR1A mutant lysate, 635 nm fluorescence, higher = more signal;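 note: score pools 667 nm emission and signal to noise measuring lysate protein binding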
# [10] = test system: Sonic hedgehog protein (Shh); experiment: small-molecule binders of Shh protein, primary screen, biochemical, small-molecule microarray, 635/667 nm fluorescence (AID 1151); conditions: small-molecule microarray binding, 635 nm fluorescence; higher = more signal;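 note: Shh protein binding to compounds spotted on small-molecule microarray slides; score combines spot fluorescence intensity with signal-to-noise across triplicate slides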
# [11] = E. coli DRC41 culture turbidity changes, primary screen, E. coli filamentation inducer project, strain DRC41, OD650, 48 h (AID 1152);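 note: E. coli MC1000 strain DRC41 lacking acrAB efflux pump and sulA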; conditions: E. coli DRC41 (acrAB sulA), higher = more signal, called active from +8 up or from −8 down
# [12] = small-molecule binders of probe aLefty1, primary screen, biochemical, small-molecule microarray, 635/667 nm fluorescence (AID 1153); conditions: higher = more signal;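 note: score merges spot fluorescence with signal-to-noise ratio from the scanned slide images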
# [13] = PSAC antagonists in infected red cells, primary screen, cell-based, P. falciparum Indochina, OD700, 1 h (AID 1154); conditions: P. falciparum Indochina infected RBC osmotic lysis, higher = more signal, called active from +8 up or from −8 down
# [14] = PSAC antagonists in infected red cells, primary screen, cell-based, P. falciparum Indochina, OD700, 2 h (AID 1155);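 note: lysis reports solute entry through the parasite surface anion channel PSAC; channel blockers reduce lysis of infected cells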; conditions: P. falciparum Indochina infected erythrocytes, osmotic lysis OD700; higher = more signal, called active from +8 up or from −8 down
# [15] = osmotic lysis modulators in infected erythrocytes, primary screen, PSAC antagonist project, cell-based, P. falciparum Indochina, OD700, 3 h (AID 1156); conditions: higher = more signal, called active from +8 up or from −8 down
# [16] = PSAC antagonists in infected red cells, primary screen, cell-based, P. falciparum Indochina, OD700, 18 h (AID 1157); conditions: P. falciparum Indochina infected erythrocytes, osmotic lysis OD700, 18 h; higher = more signal, called active from +8 up or from −8 down
# [17] = modulators of S6 phosphorylation in cells, primary screen, cell-based, A549, cytoblot, luminescence, serum-stimulated (AID 1158); conditions: A549 phospho-S6 cytoblot, 5 h, higher = more signal;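 note: serum-stimulated A549 lung adenocarcinoma cells; signal is phosphorylated S6 detected by cytoblot immunostaining with HRP secondary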
# [18] = target: NADPH oxidase 2 (Homo sapiens) (UniProt P04839); experiment: NOX2-dependent H2O2 signal modulators, primary screen, NOX inhibitor project, cell-based, HEK293-NOX2, PMA-stimulated, Amplex Red fluorescence (AID 1159); conditions: 45 min, higher = more signal, called active from +8 up or from −8 down; note: test concentration not given here
# [19] = target: NADPH oxidase 4 (Homo sapiens) (UniProt Q9NPH5); experiment: NOX4-dependent H2O2 signal modulators, primary screen, NOX inhibitor project, cell-based, HEK293-NOX4, tetracycline-induced, Amplex Red fluorescence (AID 1160); conditions: 45 min, higher = more signal, called active from +8 up or from −8 down
# [20] = target: NADPH oxidase 5 (Homo sapiens) (UniProt Q96PH1); experiment: NOX5-dependent H2O2 signal modulators, primary screen, NOX inhibitor project, cell-based, HEK293-NOX5, Amplex Red fluorescence (AID 1161); conditions: HEK293-NOX5, ionomycin, 45 min, higher = more signal
# NADPH oxidase 5 (Homo sapiens), sequence (Q96PH1 whole entry, looked up): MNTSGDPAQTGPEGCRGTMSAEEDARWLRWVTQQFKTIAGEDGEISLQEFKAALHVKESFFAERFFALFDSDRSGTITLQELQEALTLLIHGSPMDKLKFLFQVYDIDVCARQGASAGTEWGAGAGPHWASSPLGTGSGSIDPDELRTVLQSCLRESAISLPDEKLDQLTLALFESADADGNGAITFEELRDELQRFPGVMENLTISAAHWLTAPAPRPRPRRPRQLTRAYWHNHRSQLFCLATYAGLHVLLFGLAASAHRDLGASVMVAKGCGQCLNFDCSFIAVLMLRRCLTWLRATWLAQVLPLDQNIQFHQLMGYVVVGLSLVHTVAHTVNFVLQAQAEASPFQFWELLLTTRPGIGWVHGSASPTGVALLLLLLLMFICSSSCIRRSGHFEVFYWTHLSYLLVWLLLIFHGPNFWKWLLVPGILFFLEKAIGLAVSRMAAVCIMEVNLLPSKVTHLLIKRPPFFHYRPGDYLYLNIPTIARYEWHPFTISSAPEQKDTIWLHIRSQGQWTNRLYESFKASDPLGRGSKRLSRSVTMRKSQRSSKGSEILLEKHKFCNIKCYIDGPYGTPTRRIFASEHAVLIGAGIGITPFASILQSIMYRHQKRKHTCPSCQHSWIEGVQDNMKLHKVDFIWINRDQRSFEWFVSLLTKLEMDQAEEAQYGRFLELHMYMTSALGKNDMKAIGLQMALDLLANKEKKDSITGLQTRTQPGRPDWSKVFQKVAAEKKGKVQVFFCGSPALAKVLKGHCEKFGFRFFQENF
# NADPH oxidase 2 (Homo sapiens), sequence (P04839 whole entry, looked up): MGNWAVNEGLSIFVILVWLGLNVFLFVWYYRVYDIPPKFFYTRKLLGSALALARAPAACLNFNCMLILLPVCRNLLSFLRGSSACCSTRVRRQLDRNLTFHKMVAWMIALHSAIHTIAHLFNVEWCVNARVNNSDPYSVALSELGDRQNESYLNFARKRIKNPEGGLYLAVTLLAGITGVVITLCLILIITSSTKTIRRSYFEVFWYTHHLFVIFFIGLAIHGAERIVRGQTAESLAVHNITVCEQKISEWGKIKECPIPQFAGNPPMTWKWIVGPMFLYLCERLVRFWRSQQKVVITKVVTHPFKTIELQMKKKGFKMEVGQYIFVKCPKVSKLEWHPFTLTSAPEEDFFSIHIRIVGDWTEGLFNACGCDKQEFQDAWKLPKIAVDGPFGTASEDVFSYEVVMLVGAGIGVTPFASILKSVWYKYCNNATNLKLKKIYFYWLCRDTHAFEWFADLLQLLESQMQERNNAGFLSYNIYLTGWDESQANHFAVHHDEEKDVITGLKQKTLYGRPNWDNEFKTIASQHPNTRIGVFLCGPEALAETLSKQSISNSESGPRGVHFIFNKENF
# Torsin-1A (Homo sapiens), sequence (O14656 whole entry, looked up): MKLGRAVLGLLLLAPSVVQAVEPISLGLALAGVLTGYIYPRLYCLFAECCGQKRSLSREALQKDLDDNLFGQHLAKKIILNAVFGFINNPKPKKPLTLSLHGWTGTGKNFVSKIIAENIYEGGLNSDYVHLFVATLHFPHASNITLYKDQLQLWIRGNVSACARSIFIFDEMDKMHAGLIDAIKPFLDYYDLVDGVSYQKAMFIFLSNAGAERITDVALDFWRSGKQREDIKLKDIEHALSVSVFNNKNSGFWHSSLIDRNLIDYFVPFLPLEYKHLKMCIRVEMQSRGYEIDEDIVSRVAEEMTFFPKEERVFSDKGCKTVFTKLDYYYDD
# NADPH oxidase 4 (Homo sapiens), sequence (Q9NPH5 whole entry, looked up): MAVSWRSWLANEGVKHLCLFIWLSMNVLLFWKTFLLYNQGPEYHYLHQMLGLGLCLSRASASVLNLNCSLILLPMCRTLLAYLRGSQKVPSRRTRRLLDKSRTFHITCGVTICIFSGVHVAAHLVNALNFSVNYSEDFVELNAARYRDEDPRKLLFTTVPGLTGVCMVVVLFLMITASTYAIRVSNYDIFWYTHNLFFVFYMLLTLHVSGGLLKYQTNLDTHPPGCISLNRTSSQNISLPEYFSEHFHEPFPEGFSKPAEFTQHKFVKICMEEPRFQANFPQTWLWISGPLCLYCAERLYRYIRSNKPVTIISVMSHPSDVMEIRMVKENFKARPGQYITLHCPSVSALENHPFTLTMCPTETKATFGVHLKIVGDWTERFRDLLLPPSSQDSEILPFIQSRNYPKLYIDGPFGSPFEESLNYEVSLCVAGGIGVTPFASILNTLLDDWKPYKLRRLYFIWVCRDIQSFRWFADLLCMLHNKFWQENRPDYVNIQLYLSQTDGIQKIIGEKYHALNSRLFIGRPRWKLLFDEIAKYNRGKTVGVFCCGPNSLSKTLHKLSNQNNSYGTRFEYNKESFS
# Streptavidin (Streptomyces avidinii), sequence (P22629 whole entry, looked up): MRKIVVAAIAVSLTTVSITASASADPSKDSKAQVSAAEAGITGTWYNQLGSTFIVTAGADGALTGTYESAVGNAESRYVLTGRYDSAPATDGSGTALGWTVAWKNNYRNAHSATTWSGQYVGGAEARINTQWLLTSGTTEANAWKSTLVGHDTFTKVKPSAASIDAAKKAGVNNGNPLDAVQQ
SMILES,composite z-score [1],z-score [2],z-score [3],z-score [4],z-score [5],composite z-score [6],composite z-score [7],composite z-score (Torsin-1A (Homo sapiens) [8]),composite z-score (Torsin-1A (Homo sapiens) [9]),composite z-score [10],z-score [11],composite z-score [12],z-score [13],z-score [14],z-score [15],z-score [16],z-score [17],z-score [18],z-score [19],z-score [20]
NC(=O)NCC#Cc1ccc2c(c1)[C@]1(C(=O)N2)[C@H](c2ccccc2OCCO)N2[C@H](c3ccccc3)[C@H](c3ccccc3)OC(=O)[C@H]2[C@@H]1C(=O)N1CCCCCCC1,0.723,-1.57 (inactive),0.433 (inactive),0.802 (inactive),0.109 (inactive),2.48,1.88,2.04,1.28,1.05,1.01 (inactive),2.71,1.71 (inactive),0.786 (inactive),1.19 (inactive),0.443 (inactive),-0.281,1.87 (inactive),0.893 (inactive),0.768
O=S(=O)(NCCCO)c1ccc(Br)cc1,0.191,-1.52 (inactive),-0.658 (inactive),-0.198 (inactive),-0.472 (inactive),0.587,-0.024,0.729,0.783,0.533,0.949 (inactive),0.103,0.168 (inactive),-0.852 (inactive),-1.21 (inactive),-1.71 (inactive),0.679,-1.2 (inactive),-0.0431 (inactive),0.102
O=C1O[C@H](c2ccccc2)[C@H](c2ccccc2)N2[C@H]1[C@@H](C(=O)Nc1nc3ccccc3s1)[C@]1(C(=O)Nc3ccc(C#CC4=CCCCC4)cc31)[C@H]2c1ccc(OCCO)cc1,0.706,-1.3 (inactive),-0.711 (inactive),0.128 (inactive),0.205 (inactive),1.73,0.417,0.0608,0.407,0.598,-0.199 (inactive),0.46,2.54 (inactive),1.62 (inactive),1.44 (inactive),1.2 (inactive),-0.686,1.92 (inactive),0.266 (inactive),0.0146
CN1C(=O)C2C(C1=O)C1C=C(c3ccc(CO)cc3)C2C(C2CC2)N1Cc1cc2c(cc1Br)OCO2 (stereo not given),0.164,-5.17 (inactive),-0.401 (inactive),0.622 (inactive),-1.62 (inactive),1.75,0.138,1.16,1.65,0.796,-0.515 (inactive),0.464,19.5 (active),3.1 (inactive),1.2 (inactive),-0.898 (inactive),1.05,-1.18 (inactive),-1.04 (inactive),-0.488
CCCC[C@H]1OB(O)C[C@H]2C1=C(C)Cn1c(=O)n(-c3ccccc3)c(=O)n12,0.0677,0.007 (inactive),-0.444 (inactive),0.222 (inactive),-0.251 (inactive),-0.124,0.0301,0.363,-0.0931,0.759,-2.02 (inactive),-0.677,0.0016 (inactive),0.408 (inactive),0.393 (inactive),0.181 (inactive),0.441,-0.59 (inactive),-0.181 (inactive),-0.278
C=CCNC(=O)[C@@H]1[C@H]2C(=O)O[C@H](c3ccccc3)[C@H](c3ccccc3)N2[C@H](c2ccccc2OCCO)[C@@]12C(=O)N(C(=O)OCCOC)c1ccc(C#CCC(C(=O)OC)C(=O)OC)cc12,0.978,-5.68 (inactive),0.0376 (inactive),-0.195 (inactive),-0.569 (inactive),1.63,0.86,0.612,1.56,2.04,0.0535 (inactive),1.51,1.78 (inactive),0.931 (inactive),0.222 (inactive),0.506 (inactive),0.273,0.793 (inactive),0.966 (inactive),1.07
COC(=O)[C@@]1(Cc2ccc(OC)cc2)[C@H]2c3cc(C(=O)N(C)C)n(Cc4ccc(OC)c(OC)c4)c3C[C@H]2CN1C(=O)c1ccccc1,0.171,-2.97 (inactive),0.437 (inactive),0.583 (inactive),0.292 (inactive),1.67,0.55,0.258,1.17,-0.521,-1.86 (inactive),1.14,2.55 (inactive),0.807 (inactive),0.804 (inactive),1.23 (inactive),-0.574,0.178 (inactive),1.13 (inactive),2.18
O=C(NCc1ccccc1)[C@@H]1c2ccccc2C(=O)N(Cc2cc(F)cc(C(F)(F)F)c2)[C@H]1c1ccc(CO)cc1,0.0748,-1.26 (inactive),0.339 (inactive),-0.0888 (inactive),-1.61 (inactive),0.0709,0.0227,0.484,0.426,1.15,0.363 (inactive),0.0455,5.82 (inactive),1.23 (inactive),1.03 (inactive),0.156 (inactive),-0.26,-2.01 (inactive),0.598 (inactive),-1.58
[N-]=[N+]=NCc1ccccc1C[C@@]1(C(=O)NCc2ccccc2)N=C(c2ccc(OCCCO)cc2)O[C@@H]1c1ccccc1CN=[N+]=[N-],0.262,-3.35 (inactive),0.503 (inactive),0.297 (inactive),0.448 (inactive),1.19,0.406,0.327,0.367,-0.603,0.561 (inactive),0.7,26.1 (active),15.3 (active),1.58 (inactive),1.87 (inactive),-0.633,-1.03 (inactive),-0.17 (inactive),-0.353
C=C(CCCC)C(=O)CC[C@@H](OC(=O)c1ccccc1-c1ccccc1C(=O)O)c1ccc(CO)o1,0.233,0.0462 (inactive),-0.0968 (inactive),-0.219 (inactive),0.432 (inactive),-0.3,0.181,1.29,0.854,1.08,-0.467 (inactive),0.379,1.6 (inactive),0.228 (inactive),1.19 (inactive),0.161 (inactive),-0.946,1.35 (inactive),-0.203 (inactive),-0.475
